TGFb SMAD3 inh – qHTS for Inhibitors of TGF-b. HepG2 CAGA-GFP TGF-b/SMAD3 reporter, GFP fluorescence, 18 h; TGF-beta stimulated, 500 pg/mL final. Potency, µM (series often up to 46.1 µM), for the others: at the top dose activity, negative = inhibition, actives largely listed as inhibitors. hit rate 1.2% among 410,000; note: % is set by controls: 0 for no effect and ±100 for the full control effect; nearly all actives have a fitted effect of over 65% in size
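Cell-based qHTS in HEPG2 carrying a CAGA-GFP Smad reporter; compounds added before 500 pg/mL final TGF-beta, 18 h incubation at 37 degrees C, GFP fluorescence quantified per cell by imaging cytometry.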
RORgamma inh – qHTS for inhibitors of ROR gamma transcriptional activity. Nuclear receptor ROR-gamma (Mus musculus), P51450. Drosophila S2 Gal4-RORgamma UAS-luciferase reporter, 20 h. Potency, µM (highest dose often 53.6 µM), for inactives: at the highest dose activity change, negative = inhibition, actives largely listed as inhibitors. hit rate 5.4% among 310,000; note: % is set by controls: 0 for no effect and ±100 for the full control effect; nearly all actives have a fitted effect of over 60% in size
Target sequence (P51450 whole entry, looked up, the tested form may be a part): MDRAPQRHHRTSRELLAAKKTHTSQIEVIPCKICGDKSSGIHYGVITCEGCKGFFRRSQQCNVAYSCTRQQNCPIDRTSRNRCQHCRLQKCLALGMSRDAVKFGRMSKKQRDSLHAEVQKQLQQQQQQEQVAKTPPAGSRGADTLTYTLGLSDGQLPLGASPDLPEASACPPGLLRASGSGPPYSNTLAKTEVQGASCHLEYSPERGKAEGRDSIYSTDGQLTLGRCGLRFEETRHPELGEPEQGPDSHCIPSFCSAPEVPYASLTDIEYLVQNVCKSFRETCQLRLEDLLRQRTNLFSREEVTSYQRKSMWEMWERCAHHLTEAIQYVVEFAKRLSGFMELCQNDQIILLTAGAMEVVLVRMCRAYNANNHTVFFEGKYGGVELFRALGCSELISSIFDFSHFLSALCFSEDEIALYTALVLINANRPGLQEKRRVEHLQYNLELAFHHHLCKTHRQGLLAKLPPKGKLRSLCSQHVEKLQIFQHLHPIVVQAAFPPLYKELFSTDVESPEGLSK
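Luminescence from a UAS-regulated Photinus luciferase reporter in stably transfected Drosophila Schneider cells is measured; decreased signal marks ROR gamma inhibition. Fusion expression is induced by 700 uM copper sulfate for 20 hr.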
HepG2 tox – qHTS for Inhibitors of TGF-b: Cytotox Counterscreen; HepG2 CAGA-GFP viability, ATP luminescence, 18 h; Potency, µM (doses to about 46.1 µM), for the others: at the top dose activity change, negative = cytotoxicity, actives largely listed as cytotoxic; hit rate 0.76% among 410,000; AID 588856, 2011
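HepG2 CAGA-GFP cells (1000/well, DMEM with 1% FBS) received compound, then TGF-beta at 500 pg/mL final, and were incubated 18 hours at 37 degrees C. Viability was read by CellTiter-Glo luminescence. Media-only wells were set as complete cell-killing and DMSO as no toxicity.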
ATXN viability – Viability Counterscreen for Primary qHTS for Inhibitors of ATXN expression; Potency, µM (series often up to 56.7 µM), usual class: cytotoxic; hit rate 0.49% among 400,000; AID 651635, 2014; S2 cells (HEK-293 line with an ATXN2-luciferase reporter) viability, CellTiter-Fluor protease fluorescence, 24 h; note: nearly all actives have a fitted effect of over 40% in size
ATXN2 expr inh – Primary qHTS for Inhibitors of ATXN expression; HEK-293 ATXN2-luciferase reporter, luminescence, 24 h; hit rate 0.72% among 360,000; Potency, µM (titrated, usually from 57 µM), for inactives: at the highest dose activity change, negative = inhibition, usual class: inhibitors; note: % is set by controls: 0 for no effect and ±100 for the full control effect; nearly all actives have a fitted effect of over 55% in size
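qHTS (up to 57 uM final) was run with 24 h compound exposure of reporter cells at 37 °C. Each well was multiplexed: SteadyGlo luminescence measured ATXN2-luciferase expression after a fluorogenic Gly-Phe-AFC viability readout (25 uM final).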
VP16 counter – VP16 counterscreen qHTS for inhibitors of ROR gamma transcriptional activity; Drosophila S2 Gal4-VP16 UAS-luciferase, luminescence, 20 h; Potency, µM (doses to about 53.6 µM), for the others: at the highest dose activity, negative = inhibition, usual class: inhibitors; hit rate 3.5% among 310,000; AID 2546, 2010;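 note: Gal4-VP16 expression switched on by copper sulfate through the metallothionein promoter; % is set by controls: 0 for no effect and ±100 for the full control effect; nearly all actives have a fitted effect of over 50% in size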
* = called active by the depositor; i = inactive; ? = inconclusive; / = no result shown. Hits are enriched below; roughly 6.1% of the tested compounds scored in any of these assays. Calls come from the whole dose curve; as a rule, active = well fitted curve in the direction sought with a large enough effect; inconclusive = small, poorly fitted or top-dose-only effect, or another doubt; inactive = no such curve, though single readings can be large; an effect the other way counts as inactive or inconclusive. Potency is the fitted concentration of half-maximal effect.

SMILES | TGFb SMAD3 inh | RORgamma inh | HepG2 tox | ATXN viability | ATXN2 expr inh | VP16 counter
COc1cc(=O)n2c(c1C(=O)N(C)Cc1nonc1C)CCN(Cc1ccc(F)cc1)CC2 | / | / | / | i | / | /
Cc1ccc(NC(=O)c2cc(C)nc3c2c(C)nn3-c2cccc(Cl)c2C)c(C)c1 | -2.0% | / | 2.6% | i | -12.7% | /
Cc1[nH]c(=S)c(C#N)c(C)c1CCC#N | 3.8% | 14.1µM* | -14.5% | i | 3.3% | -15.7%
CC(C)Cn1cc(C(=O)N2CCN(c3cccc(Cl)c3)CC2)c2c3ccccc3n(C)c2c1=O | ? | / | -20.7% | ? | ? | /
Cc1cccc(NC(=O)c2nc[nH]c2C(=O)N[C@@H](CC(C)C)C(=O)OC(C)(C)C)c1 | ? | 5.62µM* | -66.1% | ? | -24.7% | 10µM*
CCOc1ccc(NC(=S)N2CCN(C/C=C/c3ccccc3)CC2)cc1 | 1.1% | 14.1µM* | -0.7% | i | 1.6% | ?
CC(O)(COc1ccccc1)c1ccc2c(c1)CN(Cc1cccnc1)CCO2 (stereo not given) | / | / | / | i | / | /
CC(Oc1ccc(F)cc1)C(=O)NCC1(N(C)C)CCCCC1 (stereo not given) | 36.0% | / | 3.9% | i | -8.9% | /
COc1ccc(OCC(O)CN(CC(O)COc2ccc(OC)cc2)c2cccc(O)c2)cc1 (stereo not given) | -28.4% | ? | 10µM* | i | -7.8% | ?
COc1cccc(/C=N/NC(=O)c2cnccn2)c1O | ? | 2.24µM* | -44.6% | ? | -18.6% | 2.51µM*
O=C[C@H](O)[C@@H](O)[C@H](O)[C@H](O)CO | / | / | / | i | / | /
CCN(CC)NC(=S)Nc1ccccc1 | ? | 3.16µM* | -0.7% | i | -4.0% | ?
COC(=O)c1ccc(CNC(=O)c2ccc(S(=O)(=O)N3CCCC(C)C3)cc2)cc1 (stereo not given) | ? | / | -9.6% | ? | -17.2% | /
Cc1nnsc1S(=O)c1ccc(Cl)c(Cl)c1 (stereo not given) | 7.8% | -38.7% | -8.8% | i | / | -28.9%
OC1(c2cccnc2)CCN(Cc2ccc3c(c2)CN(Cc2ccc4nsnc4c2)CCO3)CC1 | / | / | / | i | / | /
CCCC1=Nc2cc(C(=O)NC3CCCC3)ccc2Sc2ccc(C)cc21 | 0.794µM* | / | -0.8% | / | / | /
COc1ccc(C2=CC(=O)N(Nc3ccccc3)C2=O)cc1 | ? | ? | -151.0% | i | -26.5% | 11.2µM*
O=S(=O)(Nc1nc2ccccc2nc1NCc1ccco1)c1ccc(Cl)cc1 | ? | -37.2% | -23.9% | i | -8.5% | 11.2µM*
CCOc1ccc(C(=O)CCC(=O)N2CCN(c3ccccc3O)CC2)cc1 | -1.7% | / | 2.51µM* | i | -15.3% | /
c1ccc(Nc2nc(NCc3ccco3)c3ccccc3n2)cc1 | ? | -38.7% | -76.8% | i | -30.8% | ?
C#CCOCCOCCOCCNc1nc(N2CCN(C(=O)CCCCCCCCCCNC(=O)[C@@H](CCSC)n3cc(CCO)nn3)CC2)nc(N2CCN(C(=O)CCCCCCCCCCNC(=O)[C@H]([C@@H](C)CC)n3cc(CCCCCN)nn3)CC2)n1 | ? | / | -100.7% | 14.1µM* | 28.2µM* | /
COc1ccc(NC(=O)Cn2nnnc2-c2ccccc2F)c(C)c1 | -12.2% | / | -11.6% | / | / | /

Screening results deposited in PubChem by National Center for Advancing Translational Sciences (NCATS).
